Assay in all cases: DAPPL (digital affinity profiling via proximity ligation, sequencing); 10 mM Tris-HCl pH 7.5, 50 mM NaCl, 1 mM DTT, 4% glycerol, room temperature, 30 min; GST-TFs on glutathione beads, 16-mer random dsDNA library, 0.1% formaldehyde crosslink after washing; high values mean tight binding
What all share (conditions): protein: recombinant; tags: N-terminal GST; dsDNA, one strand shown

One assay deals with T1, ERF (Homo sapiens, UniProt P50548 1-548).
T1 sequence: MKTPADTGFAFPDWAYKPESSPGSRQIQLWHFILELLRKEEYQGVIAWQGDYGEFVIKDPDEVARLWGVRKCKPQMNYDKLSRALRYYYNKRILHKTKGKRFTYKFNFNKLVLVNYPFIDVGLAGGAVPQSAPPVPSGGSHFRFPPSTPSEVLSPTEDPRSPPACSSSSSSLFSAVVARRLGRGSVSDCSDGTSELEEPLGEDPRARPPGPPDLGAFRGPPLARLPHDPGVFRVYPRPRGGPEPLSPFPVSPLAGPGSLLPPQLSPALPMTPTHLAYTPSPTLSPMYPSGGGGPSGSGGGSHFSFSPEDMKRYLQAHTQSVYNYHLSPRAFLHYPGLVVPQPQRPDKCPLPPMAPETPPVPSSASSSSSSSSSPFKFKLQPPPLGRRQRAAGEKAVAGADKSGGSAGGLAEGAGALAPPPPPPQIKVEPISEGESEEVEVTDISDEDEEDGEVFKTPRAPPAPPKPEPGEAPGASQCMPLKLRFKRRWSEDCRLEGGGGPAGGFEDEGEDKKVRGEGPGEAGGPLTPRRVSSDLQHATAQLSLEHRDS
The gist of the method:
(§1)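 Each value of binding signal is a hexamer's read frequency for a factor divided by the same hexamer's frequency in the tag-only sample. Barcoded, bead-captured GST fusions of human transcription factors made in yeast were pooled with that sample and incubated with 200 nmole of a random double-stranded 16-mer DNA library in Tris/NaCl/DTT/glycerol buffer at room temperature for 30 min. Washing, 0.1% formaldehyde crosslinking, proximity ligation, PCR and Illumina NextSeq500 sequencing followed.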

Another assay deals with T2, ETV3L (Homo sapiens, UniProt Q6ZN32 1-361).
T2 sequence: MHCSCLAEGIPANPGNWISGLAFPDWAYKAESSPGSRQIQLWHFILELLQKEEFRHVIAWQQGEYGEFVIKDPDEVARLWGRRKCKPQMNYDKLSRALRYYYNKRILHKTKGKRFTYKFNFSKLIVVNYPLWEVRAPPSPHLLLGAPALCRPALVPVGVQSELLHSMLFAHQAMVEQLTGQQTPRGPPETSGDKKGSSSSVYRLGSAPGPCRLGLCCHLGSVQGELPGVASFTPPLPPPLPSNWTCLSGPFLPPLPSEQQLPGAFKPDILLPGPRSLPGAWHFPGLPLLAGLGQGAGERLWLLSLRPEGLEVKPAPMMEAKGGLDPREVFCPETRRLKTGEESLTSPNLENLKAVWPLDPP
The procedure, abridged: as §1

The target in the next assay is T3, ETS2 (Homo sapiens, UniProt P15036 1-469).
T3 sequence: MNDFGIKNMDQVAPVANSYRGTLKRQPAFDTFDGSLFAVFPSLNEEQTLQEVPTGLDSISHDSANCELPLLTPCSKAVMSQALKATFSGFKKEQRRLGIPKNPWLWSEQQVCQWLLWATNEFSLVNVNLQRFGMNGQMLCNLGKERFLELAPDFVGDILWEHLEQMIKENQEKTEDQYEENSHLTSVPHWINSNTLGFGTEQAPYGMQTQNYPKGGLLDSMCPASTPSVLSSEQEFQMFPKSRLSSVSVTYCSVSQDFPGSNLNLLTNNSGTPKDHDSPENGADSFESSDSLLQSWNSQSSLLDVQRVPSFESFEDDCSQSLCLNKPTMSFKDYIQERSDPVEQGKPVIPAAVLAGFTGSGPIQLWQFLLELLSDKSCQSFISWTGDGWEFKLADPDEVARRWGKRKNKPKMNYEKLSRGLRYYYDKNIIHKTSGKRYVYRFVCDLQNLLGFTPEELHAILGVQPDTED
The gist of the method: as §1

For a further assay, the target named is T4, SPDEF (Homo sapiens, UniProt O95238 1-335).
T4 sequence: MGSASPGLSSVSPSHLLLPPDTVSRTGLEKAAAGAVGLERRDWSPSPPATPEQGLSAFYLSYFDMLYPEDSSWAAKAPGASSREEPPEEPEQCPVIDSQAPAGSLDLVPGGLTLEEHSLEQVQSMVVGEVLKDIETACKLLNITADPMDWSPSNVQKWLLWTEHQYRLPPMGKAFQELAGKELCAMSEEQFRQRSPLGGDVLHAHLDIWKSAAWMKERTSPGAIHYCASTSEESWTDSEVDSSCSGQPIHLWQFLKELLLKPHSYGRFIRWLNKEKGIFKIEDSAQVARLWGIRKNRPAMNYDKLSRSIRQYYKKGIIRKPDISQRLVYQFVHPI
The gist of the method: as §1

The target in a further assay is T5, ELF5 (Homo sapiens, UniProt Q9UKW6-2 1-255).
T5 sequence: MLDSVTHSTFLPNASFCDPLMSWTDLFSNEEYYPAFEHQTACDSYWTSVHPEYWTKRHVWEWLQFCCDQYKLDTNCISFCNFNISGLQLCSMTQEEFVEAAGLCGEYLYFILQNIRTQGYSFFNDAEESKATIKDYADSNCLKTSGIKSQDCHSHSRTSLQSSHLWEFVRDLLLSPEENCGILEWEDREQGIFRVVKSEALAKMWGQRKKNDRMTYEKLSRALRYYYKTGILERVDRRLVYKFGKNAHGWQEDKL
The gist of the method:
as §1

Another assay addresses T6, ETV3 (Homo sapiens, UniProt P41162-2 1-143).
T6 sequence: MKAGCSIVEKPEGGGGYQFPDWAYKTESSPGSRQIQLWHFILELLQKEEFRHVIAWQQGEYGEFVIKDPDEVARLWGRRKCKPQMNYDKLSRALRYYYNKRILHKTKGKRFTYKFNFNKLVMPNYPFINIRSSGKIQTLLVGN
The procedure, abridged:
as §1

In another assay the target is ETV6 (Homo sapiens, UniProt P41212 1-452). The procedure, abridged:
as §1

Another assay addresses T7, ETV7 (Homo sapiens, UniProt Q9Y603 1-341).
T7 sequence: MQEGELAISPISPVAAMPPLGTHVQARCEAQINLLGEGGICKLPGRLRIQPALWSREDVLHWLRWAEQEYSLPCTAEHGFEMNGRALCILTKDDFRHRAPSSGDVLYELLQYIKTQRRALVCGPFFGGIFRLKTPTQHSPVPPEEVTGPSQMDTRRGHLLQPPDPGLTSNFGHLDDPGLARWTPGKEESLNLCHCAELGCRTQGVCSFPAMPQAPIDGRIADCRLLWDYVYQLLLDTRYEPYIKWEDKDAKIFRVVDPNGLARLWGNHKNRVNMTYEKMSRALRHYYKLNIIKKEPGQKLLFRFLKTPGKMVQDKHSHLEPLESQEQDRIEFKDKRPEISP
The gist of the method:
as §1

Sequence of ETV6 (P41212 whole entry): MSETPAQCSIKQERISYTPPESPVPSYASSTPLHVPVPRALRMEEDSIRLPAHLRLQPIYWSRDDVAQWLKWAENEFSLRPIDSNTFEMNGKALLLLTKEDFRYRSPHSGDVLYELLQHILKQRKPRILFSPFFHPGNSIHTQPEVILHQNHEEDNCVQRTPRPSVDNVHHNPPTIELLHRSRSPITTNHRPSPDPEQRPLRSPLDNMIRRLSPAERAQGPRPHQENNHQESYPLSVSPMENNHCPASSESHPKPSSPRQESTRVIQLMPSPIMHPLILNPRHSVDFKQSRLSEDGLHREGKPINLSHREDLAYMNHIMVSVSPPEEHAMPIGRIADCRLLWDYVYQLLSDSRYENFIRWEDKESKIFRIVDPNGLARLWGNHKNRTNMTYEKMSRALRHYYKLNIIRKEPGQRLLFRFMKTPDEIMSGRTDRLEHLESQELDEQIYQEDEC

Regarding CAAAGC, the binding signal in the assay with ERF is 1.13 fold enrichment (6-mer frequency, TF over GST control); with ETV3L, 1.07 fold enrichment (6-mer frequency, TF over GST control); in the assay with ETS2 it was 1 fold enrichment (6-mer frequency, TF over GST control); in the assay with SPDEF, 1.06 fold enrichment (6-mer frequency, TF over GST control); with ELF5, 1.01 fold enrichment (6-mer frequency, TF over GST control); in the assay with ETV3 it was 1.08 fold enrichment (6-mer frequency, TF over GST control). For the same sequence, the binding signal in the assay with ETV6 was 1.08 fold enrichment (6-mer frequency, TF over GST control).

With TAATCG, the binding signal with ERF was 1.06 fold enrichment (6-mer frequency, TF over GST control); with ETV3L, 1.09 fold enrichment (6-mer frequency, TF over GST control); in the assay with ETS2 it was 1.08 fold enrichment (6-mer frequency, TF over GST control); with SPDEF, 1.05 fold enrichment (6-mer frequency, TF over GST control); with ELF5 it was 1.05 fold enrichment (6-mer frequency, TF over GST control); with ETV6, 1.05 fold enrichment (6-mer frequency, TF over GST control).

For GATACT, the binding signal was 1.22 fold enrichment (6-mer frequency, TF over GST control) with ERF; 1.22 fold enrichment (6-mer frequency, TF over GST control) with ETV3L; 1.09 fold enrichment (6-mer frequency, TF over GST control) with ETS2; 1.17 fold enrichment (6-mer frequency, TF over GST control) with SPDEF; 1.06 fold enrichment (6-mer frequency, TF over GST control) with ELF5; 1.06 fold enrichment (6-mer frequency, TF over GST control) in the assay with ETV3. Besides, the binding signal with ETV6 is 1.07 fold enrichment (6-mer frequency, TF over GST control).

As to CGGCTT, the binding signal with ERF was 1.27 fold enrichment (6-mer frequency, TF over GST control); with ETV3L it was 1.1 fold enrichment (6-mer frequency, TF over GST control); with ETS2 it was 1.21 fold enrichment (6-mer frequency, TF over GST control); with SPDEF, 1.33 fold enrichment (6-mer frequency, TF over GST control); in the assay with ELF5, 1.19 fold enrichment (6-mer frequency, TF over GST control); in the assay with ETV3, 1.15 fold enrichment (6-mer frequency, TF over GST control). Further, in the assay with ETV6, the binding signal is 1.16 fold enrichment (6-mer frequency, TF over GST control).

With TAGAAA, the binding signal in the assay with ERF is 1.04 fold enrichment (6-mer frequency, TF over GST control); in the assay with ETV3L it was 1.08 fold enrichment (6-mer frequency, TF over GST control); with ETS2 it was 1.08 fold enrichment (6-mer frequency, TF over GST control); with SPDEF, 1.04 fold enrichment (6-mer frequency, TF over GST control); with ETV7, 1.12 fold enrichment (6-mer frequency, TF over GST control); in the assay with ETV3 it was 1.05 fold enrichment (6-mer frequency, TF over GST control). The binding signal in the assay with ETV6 is 1.06 fold enrichment (6-mer frequency, TF over GST control).

On to GCTCAG, for which the binding signal with ERF was 1.18 fold enrichment (6-mer frequency, TF over GST control); in the assay with ETV3L it was 1.16 fold enrichment (6-mer frequency, TF over GST control); with ETS2, 1.06 fold enrichment (6-mer frequency, TF over GST control); with SPDEF, 1.09 fold enrichment (6-mer frequency, TF over GST control); in the assay with ELF5, 1.01 fold enrichment (6-mer frequency, TF over GST control); with ETV3, 1.1 fold enrichment (6-mer frequency, TF over GST control). Moreover, the binding signal in the assay with ETV6 was 1.13 fold enrichment (6-mer frequency, TF over GST control).

With CTCCAG, the binding signal is 1.2 fold enrichment (6-mer frequency, TF over GST control) with ERF; 1.2 fold enrichment (6-mer frequency, TF over GST control) in the assay with ETV3L; 1.19 fold enrichment (6-mer frequency, TF over GST control) with ETS2; 1.16 fold enrichment (6-mer frequency, TF over GST control) with SPDEF; 1.15 fold enrichment (6-mer frequency, TF over GST control) with ELF5; 1.23 fold enrichment (6-mer frequency, TF over GST control) with ETV3.

Take CATGCC: the binding signal in the assay with ERF was 1.12 fold enrichment (6-mer frequency, TF over GST control); with ETV3L, 1 fold enrichment (6-mer frequency, TF over GST control); with ETS2 it was 1.05 fold enrichment (6-mer frequency, TF over GST control); with SPDEF, 1.09 fold enrichment (6-mer frequency, TF over GST control); in the assay with ELF5 it was 1.05 fold enrichment (6-mer frequency, TF over GST control); with ETV3 it was 1.22 fold enrichment (6-mer frequency, TF over GST control). For the same sequence, the binding signal with ETV6 was 1.15 fold enrichment (6-mer frequency, TF over GST control).

(Values after publication PMC7862700, “An all-to-all approach to the identification of sequence-specific readers for epigenetic DNA modifications on cytosine”.)
